# According to PubChem BioAssay (NCATS):
# Inconclusive results are not listed. For some of these results: Results with a measured potency or affinity are listed apart. The source made the active and inactive calls. Unless noted, the rule behind the calls is not given here.
# What was measured:
# [1] = qHTS profiling of the MIPE4 collection as inhibitors of Plasmodium falciparum (DD2) proliferation (AID 743345); conditions: P. falciparum Dd2 in erythrocytes, SYBR Green DNA, 72 h; at 28.5 µM (top of the series) unless noted
# Method in brief: (§1)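 Parasite DNA was quantified by SYBR Green I fluorescence (ex 485, em 535 nm) after overnight lysis in saponin/Triton buffer at room temperature. Cultures at 0.3% parasitemia and 2.5% hematocrit were first exposed to compound for 72 h at 37 C; signals were normalised to artemisinin (0.29 uM) and vehicle wells.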
# [2] = qHTS profiling of the MIPE4 collection as inhibitors of Plasmodium falciparum (DD2) proliferation (Rep 2) (AID 743346); conditions: P. falciparum Dd2 in erythrocytes, SYBR Green DNA, 72 h; at 28.5 µM (top of the series) unless noted
# Method in brief: as §1
# [3] = qHTS profiling of the MIPE4 collection as inhibitors of Plasmodium falciparum (HB3) proliferation (AID 743347);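 note: plate controls were DMSO vehicle wells for no effect and artemisinin wells for full effect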; conditions: P. falciparum HB3 in erythrocytes, SYBR Green DNA, 72 h; at 28.5 µM (top of the series) unless noted
# Method in brief: as §1
# [4] = Ebola virus entry assay, ratio channel
# [5] = Ebola virus entry assay, green channel fluorescence
# [6] = Ebola virus entry assay, reporter ratio channel; AC50: Channel type: primary unless noted; outcome: Channel type: primary unless noted
# [7] = Ebola virus entry assay, blue channel (ratio component)
# [8] = High-throughput drug toxicity screening in the BPDCN cell line Cal-1 (AID 1224825); conditions: Cal-1 BPDCN cell viability, qHTS; at 45.8 µM (top of the series) unless noted;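 note: cells exposed to compounds for 48 h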
# Method in brief: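 Percent activity derived from CellTiter-Glo luminescence, scaling DMSO to 100% and 9.2 uM final bortezomib to 0%. BPDCN Cal-1 cells (500/well, RPMI plus 10% FBS) incubated with compounds 48 hours at 37C before reading.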
# [9] = qHTS assay for measurement of the activity of small molecule inhibitors on Zika virus induced Caspase-3 activity in human iPSC derived neural progenitor cells (hNPCs) (AID 1224857; active = well fitted inhibition curve with a large enough effect; note: % of control where 0% means no effect; nearly all actives have a fitted effect of over 65% in size)
# Method in brief: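 After overnight (16–20 h) culture at 350 cells/well, hNPCs get compound, then ZIKV 2 FFU/cell one hour later. Six hours on, Caspase-Glo 3/7 is added and luminescence measured.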
# [10] = qHTS assay for measurement of the activity of small molecule inhibitors on Zika virus induced Caspase-3 activity in human astrocytoma cells (AID 1224859; active = well fitted inhibition curve with a large enough effect;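 note: plate controls were ZIKV-infected untreated cells for no effect and uninfected cells for full effect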)
# Method in brief: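 Inhibition of Zika-induced caspase-3/7 activity: SNB-19 cells, 1 h compound pretreatment, ZIKV 2 FFU/cell for 6 h at 37 C, Caspase-Glo luminescence read-out.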
# [11] = Ebola virus entry assay, blue channel fluorescence
compound,measurement,setting,value
COc1cc(OC)c(OC)cc1C=O,"parasite growth remaining, % of DMSO control (lower = more inhibition)",[1],89%
same,"parasite growth, % of control (lower = inhibition)",[2],110%
same,"growth, % of control",[3],102%
same,outcome,[4],inactive
same,outcome,[5],inactive
same,outcome,[6],inactive
same,outcome,[7],inactive
same,viability (% of control),[8],98.8%
same,outcome,[9],inactive
same,outcome,[10],inactive
O=S(=O)(O)CCS,outcome,[11],inactive
same,outcome,[5],inactive
same,outcome,[6],inactive
same,outcome,[7],inactive
CCN1CCCC1CNC(=O)c1cc(S(=O)(=O)CC)c(N)cc1OC (stereo not given),outcome,[11],inactive
same,outcome,[5],inactive
same,outcome,[6],inactive
same,outcome,[7],inactive
CC(C)(C)NCC(O)c1cc(O)cc(O)c1 (stereo not given),outcome,[11],inactive
same,outcome,[5],inactive
same,outcome,[7],inactive
COc1ccc(CCN(C)CCCN2CCc3cc(OC)c(OC)cc3CC2=O)cc1OC,outcome,[11],inactive
same,outcome,[5],inactive
same,outcome,[6],inactive
same,outcome,[7],inactive
Nc1ccc(N)c([N+](=O)[O-])c1,outcome,[4],inactive
same,outcome,[5],inactive
same,outcome,[6],inactive
same,outcome,[7],inactive
c1ccc2sc(SN3CCOCC3)nc2c1,outcome,[11],inactive
same,outcome,[5],inactive
same,outcome,[6],inactive
same,outcome,[7],inactive
CC(=O)OC(C)C[N+](C)(C)C (stereo not given),outcome,[11],inactive
same,outcome,[5],inactive
same,outcome,[6],inactive
same,outcome,[7],inactive
CC(C)c1ccc2oc3nc(N)c(C(=O)O)cc3c(=O)c2c1,outcome,[11],inactive
same,outcome,[5],inactive
same,outcome,[6],inactive
same,outcome,[7],inactive
Nc1c(I)cc(I)c(C(=O)N(CCC(=O)O)c2ccccc2)c1I,outcome,[11],inactive
same,outcome,[5],inactive
same,outcome,[6],inactive
same,outcome,[7],inactive
CCCCCCCCCCCCCCCCO,outcome,[11],inactive
same,outcome,[5],inactive
same,outcome,[6],inactive
same,outcome,[7],inactive
Cc1[nH]cnc1-c1ccc(Cl)cc1,outcome,[11],inactive
same,outcome,[5],inactive
same,outcome,[6],inactive
same,outcome,[7],inactive
CCCCNC(=O)NS(=O)(=O)c1ccc(N)cc1,outcome,[11],inactive
same,outcome,[5],inactive
same,outcome,[6],inactive
same,outcome,[7],inactive
O=c1oc2ccccc2c(O)c1Cc1c(O)c2ccccc2oc1=O,outcome,[11],inactive
same,outcome,[5],inactive
same,outcome,[6],inactive
same,outcome,[7],inactive
same,outcome,[9],inactive
same,outcome,[10],inactive
O=c1[nH]c(=O)n([C@H]2O[C@H](CO)[C@@H](O)[C@@H]2O)cc1/C=C\Br,outcome,[11],inactive
same,outcome,[5],inactive
same,outcome,[6],inactive
same,outcome,[7],inactive
Cc1cccn2c(=O)c(-c3nnn[nH]3)cnc12,outcome,[11],inactive
same,outcome,[5],inactive
same,outcome,[6],inactive
same,outcome,[7],inactive
NCCc1ccc(O)cc1,outcome,[11],inactive
same,outcome,[5],inactive
same,outcome,[6],inactive
same,outcome,[7],inactive
same,outcome,[9],inactive
same,outcome,[10],inactive
Nc1ccccc1,outcome,[11],inactive
same,outcome,[5],inactive
same,outcome,[6],inactive
same,outcome,[7],inactive
same,outcome,[9],inactive
same,outcome,[10],inactive
O=C(O)c1cc(=O)[nH]c(=O)[nH]1,outcome,[11],inactive
same,outcome,[5],inactive
same,outcome,[6],inactive
same,outcome,[7],inactive
C[C@]12CCC(=O)C=C1CC[C@@H]1[C@H]3CC[C@](C)(O)[C@@]3(C)CC[C@@H]12,"parasite growth remaining, % of DMSO control (lower = more inhibition)",[1],94.5% [at 57.5 µM]
same,"parasite growth, % of control (lower = inhibition)",[2],65.8% [at 57.5 µM]
same,"growth, % of control",[3],84.5% [at 57.5 µM]
same,outcome,[4],inactive
same,outcome,[5],inactive
same,outcome,[6],inactive
same,outcome,[7],inactive
same,viability (% of control),[8],93.9% [at 92.2 µM]
same,outcome,[9],inactive
same,outcome,[10],inactive
CN=C(N)NC(=O)Nc1c(C)cccc1C,outcome,[11],inactive
same,outcome,[5],inactive
same,outcome,[6],inactive
same,outcome,[7],inactive
CCCC(=O)c1cc(O)c(O)cc1O,AC50,[4],10 µM (active)
same,outcome,[5],inactive
same,AC50,[6],10 µM (active)
same,outcome,[7],inactive
CC(=O)Nc1ccc(S(=O)(=O)Nc2cc(C)on2)cc1,outcome,[11],inactive
same,outcome,[5],inactive
same,outcome,[6],inactive
same,outcome,[7],inactive
CCCOC(=O)c1cncn1C(C)c1ccccc1 (stereo not given),outcome,[11],inactive
same,outcome,[5],inactive
same,outcome,[6],inactive
same,outcome,[7],inactive
same,outcome,[9],inactive
same,outcome,[10],inactive
